Some test systems named below: NCI-H226 lung; NCI-H322M lung; HOP-62 NSCLC; NCI-H460 lung; HOP-92 NSCLC; NCI-H522 lung; A549/ATCC NSCLC; 786-0 renal; COLO 205 colon.
Assay in all cases: NCI-60 one-dose screen, 48 h (100 = growth as untreated, 0 = no growth, -100 = all killed)
Holding throughout (settings): 10 µM unless noted

Compounds without any hit were thinned out: in the full panel of roughly 83,000, 20% have a hit.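 The endpoint reported here, percent growth, reads 100 for growth as untreated, 0 for no net growth and -100 for all cells dead.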 Unmarked numbers belong to inactive results. Active and inactive are the calls of the source. How the source made its calls: active means growth percent below 10; inactive means the rest.

Turning to `C=CCc1c(O)c(C(=O)/C=C/c2ccccc2)c(OC)c2ccoc12`, the growth with NCI-H226 lung is 21.9%; in the experiment on NCI-H322M lung it was 61.9%; with HOP-62 NSCLC, 88%; in the experiment with NCI-H460 lung, 16.8%; with HOP-92 NSCLC, 47.3%; in the experiment on NCI-H522 lung it was 37.9%. Besides, the figures for the growth with A549/ATCC NSCLC, in the experiment with 786-0 renal and in the experiment with COLO 205 colon were 44.7%, 71.3% and 59.5%, respectively.
For the compound `COc1ccc2c(c1)N(CCO)C1=C(C(=O)OC1)C2c1cccc(F)c1` (centres undefined), the growth was 45% in the experiment with NCI-H226 lung; 46.5% with NCI-H322M lung; 36.9% with HOP-62 NSCLC; 6.1% (active) in the experiment with NCI-H460 lung; 57.4% with HOP-92 NSCLC; 6.05% (active) with NCI-H522 lung. Moreover, the growth was 16.1% in the experiment on A549/ATCC NSCLC, 27.9% with 786-0 renal and -22.6% (active) with COLO 205 colon.
For `Cc1cc(N2CCN(CCNc3ccnc4cc(Cl)ccc34)CC2)nc(N2CCOCC2)n1`, the growth in the experiment on NCI-H226 lung is 79.5%; with NCI-H322M lung, 74.9%; with HOP-62 NSCLC, 81.4%; in the experiment with NCI-H460 lung, 64.6%; in the experiment with HOP-92 NSCLC, 47.7%; in the experiment on NCI-H522 lung, 76.5%. Also, the growth was 71.4% in the experiment with A549/ATCC NSCLC, 74% in the experiment with 786-0 renal and 11.6% with COLO 205 colon.
As to `NC(Cc1ccc(O)c([N+](=O)[O-])c1)C(=O)O` (centres undefined), the growth in the experiment on NCI-H226 lung was 101%; in the experiment with NCI-H322M lung it was 107%; with HOP-62 NSCLC, 105%; in the experiment with NCI-H460 lung it was 113%; with HOP-92 NSCLC, 67.4%; in the experiment on NCI-H522 lung, 94.7%. Besides, the figures for the growth in the experiment with A549/ATCC NSCLC, in the experiment with 786-0 renal and in the experiment on COLO 205 colon were 100%, 99.2% and 122%, respectively.
For `CC(C)C1=NOC(=O)C1=Cc1cn(-c2ccccc2)nc1-c1ccc(F)cc1`, the growth in the experiment on NCI-H226 lung was 93.7%; in the experiment with NCI-H322M lung it was 94.9%; in the experiment on HOP-62 NSCLC, 90.1%; with NCI-H460 lung it was 76.8%; with NCI-H522 lung it was 66.5%; in the experiment with A549/ATCC NSCLC, 81.4%. Besides, the growth with 786-0 renal was 77.4%; in the experiment on COLO 205 colon, 94.4%.
In the case of `N#CC1=C(c2ccccc2)Nc2c(c(-c3ccc(Cl)cc3)nn2-c2ccccc2)C12C(=O)Nc1ccc(Cl)cc12` (centres undefined), the growth in the experiment on NCI-H226 lung is 80.7%; with NCI-H322M lung it was 91.3%; in the experiment with HOP-62 NSCLC it was 77.3%; with NCI-H460 lung, 71.2%; with HOP-92 NSCLC, 61.8%; with NCI-H522 lung it was 72.2%. For the same compound, the growth is 54.7% in the experiment with A549/ATCC NSCLC, 79.2% with 786-0 renal and 73% in the experiment with COLO 205 colon.
With `CC(C)(C)CC(C)(C)NC(=O)Nc1ncccc1OCc1ccccc1`, the growth in the experiment with NCI-H226 lung was 91.6%; in the experiment with NCI-H322M lung, 86.3%; in the experiment on HOP-62 NSCLC it was 97.1%; with NCI-H460 lung, 106%; in the experiment on HOP-92 NSCLC, 87.7%; with NCI-H522 lung, 70.7%. Besides, the values for the growth in the experiment with A549/ATCC NSCLC, with 786-0 renal and in the experiment with COLO 205 colon were 89.8%, 98.5% and 105%, respectively.
`Cc1ccc(NC(=O)c2sc3nc(C)c(Br)c(C)c3c2N)cc1`: the growth was 47.7% in the experiment on NCI-H226 lung; 51.2% with NCI-H322M lung; 34.9% in the experiment on HOP-62 NSCLC; 54.4% with NCI-H460 lung; -5.03% (active) in the experiment with HOP-92 NSCLC; 71.9% in the experiment with NCI-H522 lung. Besides, the growth in the experiment on A549/ATCC NSCLC was 67.7%; in the experiment on 786-0 renal, 30.5%; with COLO 205 colon, 84.9%.
For the compound `Cc1c2cnccc2c(C)c2c1c1cc(C#N)ccc1n2C`, the growth in the experiment with NCI-H226 lung is -18.6% (active); with NCI-H322M lung, -16% (active); in the experiment with HOP-62 NSCLC, -25.5% (active); in the experiment on NCI-H460 lung, -19.7% (active); in the experiment on HOP-92 NSCLC, -12.1% (active); in the experiment on NCI-H522 lung, -71% (active). The figures for the growth in the experiment with A549/ATCC NSCLC, in the experiment with 786-0 renal and in the experiment with COLO 205 colon were -19.8% (active), -16.1% (active) and -37.2% (active), respectively.
For the compound `COc1ccc(C(=O)c2cc3c(N)c(C(=O)Nc4ccc(C)cc4)sc3nc2C)cc1`, the growth in the experiment on NCI-H226 lung was 57.2%; in the experiment with NCI-H322M lung, 48.9%; in the experiment on HOP-62 NSCLC, 36.3%; in the experiment with NCI-H460 lung, 4.1% (active); in the experiment on HOP-92 NSCLC, 70.8%; in the experiment on NCI-H522 lung, 13.3%. Besides, the growth is 22.3% with A549/ATCC NSCLC, 42.9% with 786-0 renal and 18.7% with COLO 205 colon.
With `COc1ccc(-c2nc3c(ncc4ccc(=O)[nH]c43)s2)cc1`, the growth is 76.1% in the experiment with NCI-H226 lung; 77.7% in the experiment with NCI-H322M lung; 90.2% in the experiment on HOP-62 NSCLC; 40.8% in the experiment on NCI-H460 lung; 87.7% in the experiment on HOP-92 NSCLC; 85.3% with NCI-H522 lung. Besides, the growth in the experiment on A549/ATCC NSCLC was 56.1%; in the experiment with 786-0 renal, 88.3%; in the experiment on COLO 205 colon, 83.6%.
For the compound `CCCCCCCC[C@@H]1N[C@@H](C(=O)OC)Cc2c1[nH]c1ccccc21`, the growth with NCI-H226 lung is 92.5%; in the experiment on NCI-H322M lung, 99.7%; in the experiment with HOP-62 NSCLC it was 103%; in the experiment on NCI-H460 lung it was 102%; in the experiment on HOP-92 NSCLC, 89.5%; in the experiment on NCI-H522 lung, 86.6%. Moreover, the growth with A549/ATCC NSCLC was 104%; in the experiment on 786-0 renal, 96.2%; in the experiment on COLO 205 colon, 113%.
For the compound `CC(C)Cn1cnc2c(=O)[nH]c(N)nc21`, the growth with NCI-H226 lung is 89.8%; in the experiment on NCI-H322M lung it was 99.9%; in the experiment with HOP-62 NSCLC it was 80.8%; in the experiment with NCI-H460 lung it was 110%; in the experiment on HOP-92 NSCLC, 90.8%; with NCI-H522 lung, 70.8%. Besides, the growth was 85.4% in the experiment with A549/ATCC NSCLC, 98.9% in the experiment with 786-0 renal and 97.1% in the experiment on COLO 205 colon.
As to `Nc1c(C(=O)Nc2ccccc2F)sc2nc3c(cc12)CCCC3`, the growth is 63.5% in the experiment with NCI-H226 lung; 63.1% with NCI-H322M lung; 23.7% in the experiment on HOP-62 NSCLC; 12% with NCI-H460 lung; 11.9% with HOP-92 NSCLC; 23% in the experiment with NCI-H522 lung. Besides, the growth with A549/ATCC NSCLC is 39.5%; in the experiment with 786-0 renal, 33.2%; in the experiment on COLO 205 colon, 13%.
In the case of `Cn1ccnc1C(=O)/C=C/c1ccc(CC(=O)Nc2cc(C(F)(F)F)cc(C(F)(F)F)c2)cc1`, the growth was 91.4% in the experiment with NCI-H226 lung; 73.2% in the experiment with NCI-H322M lung; 85.9% in the experiment with HOP-62 NSCLC; 55.3% in the experiment on NCI-H460 lung; 87% in the experiment on HOP-92 NSCLC; 77.4% in the experiment on NCI-H522 lung. Moreover, the growth in the experiment with A549/ATCC NSCLC was 60.1%; with 786-0 renal, 65.6%; in the experiment with COLO 205 colon, 98.3%.
